CD40 NFkB inh: CD40 pathway inhibition in BL2 cells; BL2 NF-kB luciferase reporter, CD40L-induced, 4 h; inhibition, % at 10 µM; hit rate 0.94% among 83,000; AID 1053188;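 active means mean inhibition of at least 50% with a set share of replicates also reaching that level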
Of the large screens only hits and unclear results are named; the others gave an inactive call; [ ] = another dose, or the depositor's remark. Many of the other results were omitted from the sample, so hits are more common in it than they were.

Cn1c(SSc2ccc(-c3cccnc3)n2C)ccc1-c1cccnc1	CD40 NFkB inh 48
O=C(C1CCCC1)N1CC(=O)N2[C@@H](CO)[C@@H](c3ccc(C#CCc4ccccc4)cc3)[C@@H]2C1	CD40 NFkB inh 54.7
O=C(c1ccccn1)N1C[C@H]2[C@@H](c3ccccc31)[C@H](CO)N2C(=O)Nc1ccccc1F	none
CC(C)c1cccc(-c2csc(C(O)c3cccc(Cl)c3)n2)c1 (stereo unspecified)	none
CN1CCN(C(=O)[C@H]2[C@H](CO)[C@H]3Cn4c(ccc(C5=CCCC5)c4=O)[C@@H]2N3S(C)(=O)=O)CC1	none
O=C(Cc1ccccc1)N1CC[C@@H]2[C@@H](CO)Nc3ccc(C#Cc4cccc(F)c4)cc3[C@@H]21	none
COc1ccc(C)cc1N(CC(=O)NCCN1CCOCC1)S(=O)(=O)c1ccccc1	none
c1ccc(CCc2ccccc2-c2nc(-c3ccccn3)no2)cc1	none
COc1ccccc1C#Cc1ccc([C@H]2[C@@H](CO)N3CCCCN(CCC(F)(F)F)C[C@@H]23)cc1	none
COc1ccc2[nH]c3c(NCCCN4CCCC4=O)ncnc3c2c1	none
COc1ccccc1N1C(=O)C2CC(C)=C(C)CC2C1=O (stereo unspecified)	none
COc1ccc(S(=O)(=O)N(C)C[C@H]2OCc3ccccc3-c3c(n(C)c4ccccc34)C(=O)N([C@@H](C)CO)C[C@H]2C)cc1	none
CCN(CC)CC(=O)Nc1c(C)cc(C(C)(C)C)cc1C	none
Cc1cccc2sc(N(CCN3CCOCC3)C(=O)CCS(=O)(=O)c3ccccc3)nc12	none
CCN(CC)c1ccc(S(=O)(=O)N2CCOCC2)cc1NC(=O)COC(=O)C1=COCCO1	none
CN(C)C(=O)c1cccc(-c2ccc3c(c2)[C@H]2[C@H](CCN2C(=O)c2cnccn2)[C@@H](CO)N3)c1	none
C/C=C/c1ccccc1[C@H]1[C@@H](C#N)N(C(=O)c2cccnc2)[C@@H]1CO	none
COc1ccc(NC(=O)COC(=O)Cc2c[nH]c3ccccc23)cc1Cl	none
CC(Sc1nc(N)cc(=O)[nH]1)C(=O)Nc1ccc(N2CCOCC2)cc1 (stereo unspecified)	none
S=C(Nc1ccccc1Oc1ccccc1)NC1CCCC1	none
COC(=O)c1ccc(CSc2cc(C)c3cc(C)cc(C)c3n2)o1	CD40 NFkB inh 55
C=CCOc1ccc2c(c1)CCC1C2CCC2(C)C(O)C(O)CC12 (stereo unspecified)	none
c1ccc(-c2noc(-c3ccc4ccccc4c3)n2)nc1	CD40 NFkB inh 105.0
S=C(NC1CC1)N1CCc2ccccc2C1	none
CCCNC(=O)N(C)C[C@H]1Oc2cc(-c3ccccc3)ccc2S(=O)(=O)N([C@H](C)CO)C[C@H]1C	none
C#C[C@]1(O)CC[C@H]2[C@@H]3CCc4cc(OC5CCCC5)ccc4[C@H]3CC[C@@]21C	CD40 NFkB inh 51.9
COc1ccccc1C(=O)Nc1ccc2c(c1)C(=O)N(C)C[C@@H](OC)[C@H](C)CN(C)[C@H](C)CO2	none
CCOC(=O)c1c(-c2ccc(C)o2)csc1N	none
CO[C@@H](CN(C)C(=O)C1CC1)[C@@H](C)CN(C(=O)Nc1ccc(C(F)(F)F)cc1)[C@@H](C)CO	none
CC=Cc1ccc2n(c1=O)C[C@H]1[C@H](CO)[C@@H](C(=O)NCCc3ccncc3)N[C@@H]21 (mixture of isomers)	none
COc1ccc(CN=C2NN=C(c3cccc(OC)c3)CS2)cc1	none
CO[C@@H]1CN(C)C(=O)c2cc(NS(=O)(=O)c3cn(C)cn3)ccc2OC[C@@H](C)N(Cc2cccc(C(F)(F)F)c2)C[C@H]1C	none
O=C(CNCCO)N1N=C(c2cccs2)CC1c1cccs1 (stereo unspecified)	CD40 NFkB inh 31
COc1cc2c(cc1OC)C(=O)C(Br)CC2 (stereo unspecified)	CD40 NFkB inh 99.6
COC(=O)C[C@@H]1C[C@@H]2c3cc(N)ccc3O[C@@H]2[C@H](CO)O1	none
O=S(=O)(NCCc1nc2ccccc2[nH]1)c1ccccc1	none
CC(C)(C)C(=O)COC(=O)c1ccc(N)c([N+](=O)[O-])c1	none
C[C@@H]1CCCCO[C@H](CN(C)C(=O)Nc2ccc3c(c2)OCO3)[C@H](C)CN([C@@H](C)CO)C(=O)c2cc(NS(=O)(=O)c3ccc(F)cc3)ccc2O1	none
O=C(c1cc(-c2ccc3c(c2)OCO3)on1)N1CCCCC1	CD40 NFkB inh 54
COCC#Cc1ccc([C@H]2[C@H]3CN(C(=O)C4CCCC4)CC(=O)N3[C@H]2CO)cc1	none
COc1ccc(-c2ccc3n(c2=O)C[C@@H]2[C@@H](CO)[C@H](C(=O)NC4CCC4)N(S(C)(=O)=O)[C@H]32)cc1	none
COc1cc(C=CC(=O)c2cc(OC)c(OC)c(OC)c2)cc(OC)c1OC	CD40 NFkB inh 65.0
CN(C(=O)Nc1ccc(S(=O)(=O)N(C)C)cc1)C1CCCCC1	none
Cc1nc(-c2ccc(F)cc2)c(CC(=O)N(C)CC(=O)Nc2cccc(F)c2)s1	CD40 NFkB inh 54
CNC[C@H]1OCCCC[C@H](C)Oc2ccc(NC(=O)Nc3ccc(OC)cc3)cc2C(=O)N([C@@H](C)CO)C[C@@H]1C	none
C[C@@H]1CN([C@H](C)CO)C(=O)Cc2cc(NS(=O)(=O)c3ccc(F)cc3)ccc2O[C@@H]1CN(C)Cc1ccc(C(F)(F)F)cc1	none
O=C(C1CC1)N1C[C@@H]2[C@H](c3ccccc31)[C@H](CO)N2C(=O)Nc1cccc(F)c1	none
C[C@@H]1CN([C@H](C)CO)C(=O)Cc2cc(NS(=O)(=O)c3ccc(F)cc3)ccc2O[C@H]1CN(C)CC1CCCCC1	CD40 NFkB inh 59
Cc1ccc(C)c(NC(=O)CSc2nc(=O)n(CCN3CCOCC3)c3c2CCCC3)c1	none
c1ccc2c(Nc3nc(-c4ccncc4)nc4ccccc34)cccc2c1	none
CCC(=O)N1CCCCN2[C@H](C1)[C@@H](c1ccc(-c3cccc(C(=O)N(C)C)c3)cc1)[C@@H]2CO	none
C=C(CN(C)C)C(=O)c1ccc(C)cc1C	CD40 NFkB inh 92.8
CCCCC(=O)N(C)c1c(C)nc2ccc(C(=O)N3CCN(C(=O)c4ccco4)CC3)cn12	none
O=C(CC(F)(F)F)N1C[C@@H]2[C@H](c3ccccc31)[C@H](CO)N2C(=O)Cc1ccccc1	none
C[C@H](CO)N1C[C@H](C)[C@@H](CN(C)Cc2ccccc2)OCc2ccccc2-c2ccccc2C1=O	none
CC(=O)N1CC2(C1)[C@@H](c1ccc(-c3cccc(C#N)c3)cc1)[C@@H](CO)N2CCC(F)(F)F	none
C[C@H]1CN([C@@H](C)CO)C(=O)c2ccccc2-c2ccccc2CO[C@@H]1CN(C)C(=O)c1cc(Cl)cc(Cl)c1	none
Cc1ccccc1N1CCN(C2CCCN(C(=O)CCn3cnnn3)C2)CC1 (stereo unspecified)	none
O=C(Nc1cccc2cccnc12)c1ccc2c(c1)OCCO2	none
C[C@H](O)C#Cc1ccc([C@H]2[C@@H](CO)N3CCCCN(C(=O)c4ccc5c(c4)OCO5)C[C@@H]23)cc1	none
CO[C@@H]1CN(C)C(=O)c2cc(NC(=O)Nc3ccc4c(c3)OCO4)ccc2OC[C@@H](C)N(C(C)=O)C[C@H]1C	none
CSc1nc2c([nH]1)c(=S)n(C)c(=O)n2C	CD40 NFkB inh 74
C[C@@H]1CN([C@H](C)CO)C(=O)c2cc(NS(=O)(=O)c3ccc(F)cc3)ccc2O[C@H]1CN(C)Cc1ccc(C(F)(F)F)cc1	none
COCC#Cc1ccc([C@H]2[C@H]3CN(C(=O)C4CCCCC4)CC(=O)N3[C@H]2CO)cc1	none
COc1ccccc1NC(=O)N1C[C@@H]2[C@H](c3ccccc31)[C@@H](CO)N2CC1CCOCC1	none
O=C(NC[C@@H]1[C@@H](c2ccccc2)[C@H](CO)N1Cc1ccccn1)C1CCCC1	none
CCOC(=O)c1nc(S(C)(=O)=O)ncc1Cl	CD40 NFkB inh 108
CCCCCCCn1c2c(c(=N)c3ccccc31)CCC2	CD40 NFkB inh 84
N#C[C@H]1[C@H](c2ccccc2-c2ccccc2)[C@H](CO)N1C(=O)NC1CCCC1	none

Compound activity from PubChem.
